This is an account of results in PubChem BioAssay (NCI).

SMILES strings stand for the structures. Compounds without any hit were thinned out: in the full panel of roughly 83,000, 20% have a hit.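 The endpoint reported here, percent growth, reads 100 for growth as untreated, 0 for no net growth and -100 for all cells dead.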 Active and inactive are the calls of the source.

The assay concerns MCF7 breast. As to the kind of experiment: NCI-60 one-dose screen, 48 h (100 = growth as untreated, 0 = no growth, -100 = all killed). To be noted: 10 µM unless noted. Here is the method: Growth inhibition of the MCF7 human tumor cell line is measured as a screen for anti-cancer activity. Cells are grown in 96 well plates and exposed to the test compound for 48 hours. Compounds are tested at a single concentration, which is 10^-5 M for most compounds. The reported endpoint is percent growth (GI% or GIPRCNT), where numbers from 0 - 100% represent growth inhibition, and numbers from -100% - 0 represent cell death. For example, a value of 40 represents 60% growth inhibition. A value of 0 means no net growth occurred over the course of the experiment. A value of -40 indicates 40% of cells at the beginning of the experiment died by the end of the experiment. A value of -100 means all cells are dead at the end of the experiment.
NCI-60 Human Tumor Cell Lines Screen was performed using the standard one-dose NCI protocol, which is described in more detail at https://dtp.cancer.gov/discovery_development/nci-60/default.htm.
Compounds with GIPRCNT values below 10 were considered active. Activity score was based on GIPRCNT using the following formula: […]
Score is 0 for GIPRCNT values of 100 or above, 50 for GIPRCNT values of 0, and 100 for GIPRCNT values of -100.
`CC(=O)Oc1ccccc1C(=O)Nc1ccc(C(=O)/C=C/c2ccncc2)cc1`: the growth is 2.69% (active). For the molecule `NS(=O)(=O)c1cccc(Nc2nc(SCC(=O)c3ccc(Br)cc3)nc3ccccc23)c1`, the growth was 32.4% (inactive). Take `Cc1cc(=O)oc2cc(OCCCOc3ccc(/C=C/C(=O)Nc4ccc(Cl)cc4)cc3)ccc12`: the growth was 35.1% (inactive). The figure for `CCOC(=O)c1c(NC(=O)c2cccc(C(F)(F)F)c2)sc2cc(O)ccc12` is 46.6% (inactive). As for `CN(C)c1ccc(/C=c2\sc3nc4ccccc4n3c2=O)cc1`, the growth was 70.3% (inactive).

In the case of `COc1ccc(/C=C/C(=O)c2ccc(NC(=O)CSc3nnc(-c4ccc5nc(-c6ccc(Cl)cc6)[nH]c5c4)o3)cc2)cc1`, the growth was 79.7% (inactive).

Regarding `COc1ccc(NC(=O)c2sc3nc(-c4cnccn4)cc(-c4cccs4)c3c2N)cc1`, the growth was 57.4% (inactive).

On to `Nc1ncc(-c2ccc3ncnc(N4CCc5cc(F)c(Cl)cc54)c3c2)cc1CO`, for which the growth was 4.61% (active).

Take `CC(=O)Nc1cc(F)cc(-c2ccc3[nH]cc(-c4ccccc4)c3n2)c1`: the growth is 1.97% (active). The figure for `COC1CCN(Cc2ccc3c(NNC(=O)c4cnccn4)nc4cc(F)ccc4n23)C1` (stereo not given) is 14% (inactive). On to `COc1cc2nc(-c3ccc(C(F)(F)F)cc3)cc(OCCCNCC3CCCO3)c2cc1OC` (stereo not given), for which the growth was 13% (inactive). The figure for `Cc1c(NC(=O)CSc2nc3sc4c(c3c(=O)n2-c2ccc(Cl)cc2)CCCC4)c(=O)n(-c2ccccc2)n1C` is 77.3% (inactive).

Regarding `N=C1CC(=O)NN1C(=O)CSc1nc2sc3c(c2c(=O)n1-c1ccc(Cl)cc1)CCCC3`, the growth is 91.8% (inactive). The figure for `CSCCC(C(=O)O)N1C(=O)/C(=C/c2ccc(O)c(O)c2)SC1=S` (stereo not given) is 93.4% (inactive). The figure for `O=C(CSc1nc2sc3c(c2c(=O)n1-c1ccc(Cl)cc1)CCCC3)NNC(=O)Nc1ccc(Cl)c(C(F)(F)F)c1` is 18.6% (inactive); for `NS(=O)(=O)c1ccc(Nc2nc(Nc3ccccc3)nc(-n3nc(-c4ccccc4)cc3-c3ccccc3)n2)cc1` it is 6.85% (active); for `N/C(=N\c1nc2c(Br)cccc2s1)C(Br)Br` it is -26.3% (active). The figure for `CC(=O)Oc1ccccc1C(=O)Nc1cc(C(C)C)ccc1C` is 9.56% (active); for `Cc1nc2cnc(N)c(C#Cc3cncc(C(=O)Nc4ccc(Cl)c(C(F)(F)F)c4)c3)c2nc1C` it is -67.5% (active); for `Clc1ccc2oc3c(NCCCN4CCOCC4)c4ccccc4nc3c2c1` it is 7.12% (active).

For `O=C(CCN1C(=O)/C(=C/c2ccccc2)SC1=S)N1CCOCC1`, the growth was 40.9% (inactive). The figure for `C#Cc1nc(C2=C(C)/C(=N/OCc3ccccc3)CC2)cs1` is 49.5% (inactive).

In the case of `N#Cc1nc(-c2ccccc2)oc1N1CC[C@@H](CO)C1`, the growth was 70.5% (inactive). Regarding `CN(C)CCCOc1c2ccc(Cl)cc2nc2c1oc1ccccc12`, the growth was -18.6% (active). As to `COc1cc(-c2nc3ccc(-c4nnc(SCC(=O)Nc5ccc(C(C)=O)cc5)o4)cc3[nH]2)cc(OC)c1OC`, the growth was 92.6% (inactive). With `C#Cc1nc(C2=C(C)C(O)/C(=N/O)C2)cs1` (stereo not given), the growth was 68.5% (inactive). On to `NC(=O)c1cc(-c2ccc3ncnc(N4CCc5cc(F)c(Cl)cc54)c3c2)cnc1N`, for which the growth is 11% (inactive).

For `CC1=C(C)C(=O)C(Nc2cccc(C(F)(F)F)c2)=C(Cl)C1=O`, the growth is 35.4% (inactive). The figure for `O=c1[nH]c2ccccc2cc1CSc1ccccc1Nc1nccc(-c2ccc(C(F)(F)F)cc2)n1` is 40.3% (inactive). On to `CCOC(=O)c1c(Nc2ccccc2)nn2c(N)c(C#N)c(-c3ccc(Cl)cc3)nc12`, for which the growth is 65.2% (inactive). `Clc1ccc2oc3c(NCCCn4ccnc4)c4ccccc4nc3c2c1`: the growth was 8.8% (active). For `O=C(CCN1C(=O)/C(=C/c2ccccc2F)SC1=S)N1CCOCC1`, the growth was 30.1% (inactive). The figure for `Clc1ccc2c(NCCCN3CCOCC3)c3oc4ccccc4c3nc2c1` is 16.6% (inactive).

Regarding `C#Cc1nc(C2=C(C)C(=N\O)/C(=N/O)C2)cs1`, the growth was 72.5% (inactive). The figure for `CS(=O)(=O)c1ccc(-c2nc3ccccn3c2-c2nc3ccc([N+](=O)[O-])cc3[nH]2)cc1` is 85.2% (inactive); for `Cc1cc(C(=O)Nc2sc3c(c2C(N)=O)CCC(=O)C3)ccc1OCCN1CCCCC1` it is 95.3% (inactive); for `COc1ccc(-c2nn3c(-c4ccccc4F)nnc3s2)cc1` it is 36.8% (inactive). The figure for `CN(C)CCCOc1c2ccc(Cl)cc2nc2c1oc1ccc(Cl)cc12` is -80.9% (active). The figure for `[Cl][Ru].c1ccc(-c2cccc(-c3ccccn3)n2)nc1.c1ccc(-c2ccnc3c2ccc2c(-c4ccccc4)ccnc23)cc1` is 9.54% (active); for `COc1ccc(C(=O)/C=C/c2ccc(OCc3ccc(C)cc3)c(OC)c2)cc1OC` it is 25.9% (inactive).
